The source made the active and inactive calls. Rule for the calls: active = hit-call score of the fitted dose curve at least 0.9, where 1 is the maximum; inactive = score below 0.9.
read-out: Monocyte Chemoattractant Protein-1 (MCP1), CCL2 (gene 6347); experiment: BSK_4H_MCP1: BioMAP Diversity Plus: 4H Assay for Monocyte Chemoattractant Protein-1 (MCP1) Biomarker Activity (AID 2283018); conditions: primary human endothelial cells (HUVEC); actives raise or lower the signal
Procedure: BSK_4H is a cell-based, multiplexed-readout assay that uses umbilical vein endothelium, a human vascular primary cell, with measurements taken at 24 hours after chemical dosing in a 96-well plate.BSK_4H_MCP1 is an assay component measured in the BSK_4H assay. It measures MCP-1 antibody related to regulation of gene expression using ELISA technology.Data from the assay component BSK_4H_MCP1 was analyzed into 1 assay endpoint. This assay endpoint, BSK_4H_MCP1, was analyzed with bidirectional fitting relative to DMSO as the negative control and baseline of activity. Using a type of binding reporter, gain or loss-of-signal activity can be used to understand changes in the signaling as they relate to the gene CCL2. Furthermore, this assay endpoint can be referred to as a primary readout, because this assay has produced multiple assay endpoints where this one serves a signaling function. To generalize the intended target to other relatable targets, this assay endpoint is annotated to the cytokine intended target family, where the subfamily is chemotactic factor.
The levels of cell surface (or secreted, indicated by the prefix "s") biomarker endpoints were measured by ELISA. Overt cytotoxicity to cells in confluent adherent cultures (all systems other than the BT system) was assessed by measuring total protein levels using sulforhodamine B (SRB) staining in parallel cultures at the time of biomarker measurements, indicated as SRB endpoints. For proliferation assays for adherent cell types, individual cell types are cultured at sub-confluence and relative cell numbers quantified by SRB staining at time points optimized for each system (48 h: 3C and CASM3C systems; 72 h: BT and HDF3CGF systems; 96 h: SAg system). SRB was performed by staining cells with 0.1% SRB after fixation with 10% TCA and reading wells at 560 nm.Viability and proliferation of PBMC (T cells) was quantified by Alamar Blue reduction for the SAg and BT systems. For PBMC viability (referred to as PBMC Cytotoxicity within the assay endpoint names), cells were plated (75,000/well in a 96-well plate) and then chemical samples added for 1 h before addition of activators, SEB and TSST-1 (20 ng/mL final concentration each). Cells were incubated for 90 h. Then, Alamar Blue (20 uL/well) (Invitrogen, Cat DAL1100) was added for 6 h, and the plates were read with a fluorescence microplate reader at 546/580 nm (excitation/emission). For PBMC proliferation, cells were plated and activated as above but incubated for only 16 h prior to addition of Alamar Blue. Plates were read after 6 h.

AC50, active:
Cc1c2ccccc2c(C)c2c1ccc1ccccc12 13 µM
CCCCCCCC[Si](OCC)(OCC)OCC 29.5 µM
CCCCCCCCCCCCO 31.9 µM
CC(C)(C)c1csc(-c2cc3cc(OCc4ccccc4CC(=O)O)ccc3o2)n1 22.6 µM
O=C(Nc1ccc(Cl)cc1)Nc1ccc(Cl)c(Cl)c1 4.31 µM
CC(C)(C)c1cc(/C=C2\SC(N)=NC2=O)cc(C(C)(C)C)c1O 20 µM
COc1ccc2cc(S(=O)(=O)N[C@H](CC(=O)N[C@H](Cc3ccc(CN4[C@H](C)CCC[C@@H]4C)cc3)C(=O)N(C)C(C)C)c3ccc4c(c3)OCO4)ccc2c1 8.16 µM
CCCCCCCCCCCC[N+](C)(C)C 16.3 µM
CC(C)(c1cc(Br)c(O)c(Br)c1)c1cc(Br)c(O)c(Br)c1 26.6 µM
CC(=O)N1CCN(c2ccc(OC[C@H]3CO[C@](Cn4ccnc4)(c4ccc(Cl)cc4Cl)O3)cc2)CC1 26.4 µM
CCN(CC)C(=O)c1cc(S(=O)(=O)Cc2ccccc2)c(N2CCC(c3ccccc3)CC2)cc1N(CC)CCN(C)C 18.7 µM
CCCCCCCCOC(=O)c1cc(O)c(O)c(O)c1 8.64 µM
CN(C)C(=O)C1(N2CCCCC2)CCN(CC[C@@]2(c3ccc(Cl)c(Cl)c3)CN(C(=O)c3ccccc3)CCO2)CC1 18.9 µM
CN1C(=O)N(c2ccccc2Br)Cc2cnc(Nc3ccc4c(c3)OCC(CO)O4)nc21 (stereo not given) 2.11 µM

outcome, inactive:
CCCCCCCCCC(=O)O
O=C1CCC(C2CCCCC2)CC1
CCCC(=O)OCCC(C)C
O=C(O)Cn1c(=O)n(Cc2ccc(Br)cc2F)c(=O)c2ccc(Cl)cc21
CCCCCCCCCCCO
O=C=NCCCCCCN=C=O
COCC(C)OCC(C)OCC(C)O (stereo not given)
CC(C)(O)c1ccc(CNC(=O)c2cccnc2Oc2ccc3nonc3c2)cc1
CC1(C)NC(=O)N(c2ccc([N+](=O)[O-])c(C(F)(F)F)c2)C1=O
CC[C@H](NC(=O)c1cc(F)ccc1NS(=O)(=O)c1cccc2cccnc12)c1ccccc1
Cc1cccc2ccccc12
CN1C(=O)CC[C@H]1c1cccnc1
O=C(OCCCCCCOC(=O)c1ccccc1)c1ccccc1
CO[C@H]1/C=C/O[C@@]2(C)Oc3c(C)c(O)c4c(O)c(c(/C=N/N5CCN(C)CC5)c(O)c4c3C2=O)NC(=O)/C(C)=C\C=C\[C@H](C)[C@H](O)[C@@H](C)[C@@H](O)[C@@H](C)[C@H](OC(C)=O)[C@@H]1C
Cc1cn([C@H]2C[C@H](N=[N+]=[N-])[C@@H](CO)O2)c(=O)[nH]c1=O
O=C(O)Cc1cc(I)c(Oc2ccc(O)c(I)c2)c(I)c1
O=C(O)c1ccccc1-n1cc(C(=O)O)c(=O)c2cc(Nc3c(F)cc(F)cc3Cl)c(Cl)cc21
CC(O)CC(C)(C)O (stereo not given)
c1ccc2n[nH]nc2c1
COc1cccc([C@H](O)C2CCN(CCc3ccc(F)cc3)CC2)c1OC
Cc1ncc(CO)c(CO)c1O
O=CCCCC=O
C[C@]12CC[C@@H]3c4ccc(O)cc4CC[C@H]3[C@@H]1CC[C@H]2O
O=C1O[C@H]([C@@H](O)CO)C(O)=C1O
CCN(Cc1cccc(S(=O)(=O)O)c1)c1ccc(C(=C2C=CC(=[N+](CC)Cc3cccc(S(=O)(=O)O)c3)C=C2)c2ccccc2S(=O)(=O)[O-])cc1
C[C@]12CC[C@@H]3c4ccc(O)cc4CC[C@H]3[C@@H]1CCC2=O

— PubChem BioAssay (EPA / NIEHS)
